Laboratory results taken from the supplement of paper PMC6555819.

Tests used:
Assay in all cases: PBM binding z-score (relative to random genomic background probes); higher = stronger binding; sequences stand for … in GC…GCGATTGACAGCGTAGAATGAAGG
[1] = tested on: FXR:RXRa (NR concentration 270 nM, RXRa partner concentration 90 nM)
Method in brief: (§1)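 Antibodies against each partner of ligand-free nuclear receptor dimers (one per run) detected binding on custom Agilent 4×180K protein-binding microarrays after 1 h incubation. The double-stranded probes had 34-nt variable regions carrying direct-repeat seeds, single-nucleotide variants, half-site ablations and random human genomic background sequences. Binding z-scores, from regression-normalized fluorescence, use the random background probes as reference.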

[2] = tested on: LXRa:RXRa (NR concentration 270 nM, RXRa partner concentration 90 nM)
Method in brief: as §1

[3] = tested on: LXRa homodimer (NR concentration 270 nM)
Method in brief: as §1

[4] = tested on: LXRb:RXRa (NR concentration 270 nM, RXRa partner concentration 90 nM)
Method in brief: as §1

[5] = tested on: LXRb homodimer (NR concentration 270 nM)
Method in brief: as §1

[6] = tested on: PPARa:RXRa (NR concentration 270 nM, RXRa partner concentration 90 nM)
Method in brief: as §1

[7] = tested on: PPARg:RXRa (NR concentration 180 nM, RXRa partner concentration 90 nM)
Method in brief: as §1

[8] = tested on: PPARg:RXRa 270nM:90nM, anti-RXR (NR concentration 270 nM, RXRa partner concentration 90 nM)
Method in brief: as §1

[9] = tested on: PPARg:RXRa 30nM:10nM, anti-RXR (NR concentration 30 nM, RXRa partner concentration 10 nM)
Method in brief: as §1

[10] = tested on: PPARg:RXRa 90nM:30nM, anti-RXR (NR concentration 90 nM, RXRa partner concentration 30 nM)
Method in brief: as §1

[11] = tested on: PPARg:RXRa DBDmut IVT, anti-RXR (DBD mutation: RXRa K156A/R161A, NR concentration 270 nM, RXRa partner concentration 90 nM)
Method in brief: as §1

[12] = tested on: PPARg:RXRa IVT, anti-PPARg (NR concentration 270 nM, RXRa partner concentration 90 nM)
Method in brief: as §1

[13] = tested on: PPARg DBDmut:RXRa IVT, anti-PPARg (DBD mutation: PPARg1 K132A/R137A, NR concentration 270 nM, RXRa partner concentration 90 nM)
Method in brief: as §1

[14] = tested on: PPARg DBDmut IVT, anti-PPARg (DBD mutation: PPARg1 K132A/R137A, NR concentration 270 nM)
Method in brief: as §1

[15] = tested on: PPARg homodimer (NR concentration 180 nM)
Method in brief: as §1

[16] = tested on: PXR:RXRa (NR concentration 270 nM, RXRa partner concentration 90 nM)
Method in brief: as §1

[17] = tested on: PXR homodimer (NR concentration 270 nM)
Method in brief: as §1

[18] = tested on: RARa:RXR (NR concentration 270 nM, RXRa partner concentration 90 nM)
Method in brief: as §1

[19] = tested on: RARa homodimer (NR concentration 270 nM)
Method in brief: as §1

[20] = tested on: RARb:RXRa (NR concentration 270 nM, RXRa partner concentration 90 nM)
Method in brief: as §1

Sequence	PBM binding z-score [1]	PBM binding z-score [2]	PBM binding z-score [3]	PBM binding z-score [4]	PBM binding z-score [5]	PBM binding z-score [6]	PBM binding z-score [7]	PBM binding z-score [8]	PBM binding z-score [9]	PBM binding z-score [10]	PBM binding z-score [11]	PBM binding z-score [12]	PBM binding z-score [13]	PBM binding z-score [14]	PBM binding z-score [15]	PBM binding z-score [16]	PBM binding z-score [17]	PBM binding z-score [18]	PBM binding z-score [19]	PBM binding z-score [20]
CGTCCAAGGTAAGCAGGTCAGTGAAAGCGACGTG	0.187	-0.0922	-0.204	0.018	-1.12	1.25	0.208	0.427	-0.743	-0.154	1.7	1.91	-0.624	-0.894	0.421	0.192	-0.446	0.529	-0.36	1.89
AGAATGAGCTTATACGTAGATCAGGGAAGAAAGT	-0.818	-0.491	-0.371	-0.861	-0.689	-0.706	0.415	-0.614	-0.0699	-0.597	-1.19	-0.676	0.558	0.438	-0.99	-0.359	-0.186	-0.221	-0.183	-1.13
CGTCAAAGTTCAAGGTAAGGTAACAGAAAGCAGC	6.16	5.4	2.37	3.29	0.542	4.69	4.19	4.91	1.78	3.67	0.198	2.04	0.246	0.255	1.61	4.03	1.72	3.78	1.28	5.22
ACTAGCAGGCCAAGTTTGGGTAACTCAAACAAAG	-0.442	-0.634	-0.575	-0.304	-0.8	-0.339	-0.414	-0.541	-0.687	-0.687	0.555	0.362	-0.71	-1.1	-0.788	-0.378	-0.687	-0.383	-0.573	0.143
TCTGCTAGGTCAGTTGGTCAGCTATCGAGCTGCC	0.915	0.538	-0.72	0.193	0.35	1.26	0.224	1.72	1.21	1.45	2.46	3.27	0.301	0.371	0.0545	0.289	-0.818	0.544	-1.27	3.39
TATACAGGGTCAAAGGCCAGAGAACGAATGTCGA	6.59	6.22	2.13	4.88	2.25	6.02	8.23	7.5	5.41	7.34	2.4	4.67	1.74	1.99	2.58	4.27	0.698	6.02	1.1	4.27
GTAACAAGGTGAATAGGTCGTTGATGAGTAGGCG	1.22	1.04	0.00254	0.69	-0.186	2.9	2.64	2.88	1.27	2.48	3.26	3.65	0.827	0.585	1.61	1.02	0.451	2.04	0.797	2.06
CGAACTAGGTCATTCAGGACAGTGAATACATTGA	4.37	2.73	0.67	2.11	0.253	4.49	7.24	6	3.42	5.66	8.1	7.91	2.05	1.68	1.19	2.04	1.68	2.17	0.688	3.61
ACAGACAGGGGAGTGAAGGTAACTCAGCTGGACG	0.0883	0.0557	-0.294	0.312	0.211	0.211	0.82	0.301	-0.0675	0.442	-0.166	-0.191	0.22	-0.386	0.229	-0.136	0.147	-0.342	0.313	0.21
CCTACTGGGCTATCAGGTCATTGATATCAACGTT	1.15	0.988	0.914	1.16	-0.189	2.01	1.45	2.47	0.664	2.01	3.17	4.19	0.0312	-0.392	0.841	1.33	0.575	1.41	0.294	1.55
CCGAGTGGGGCAAAGGTTACCATACTCAGTACGA	1.45	1.82	0.144	2.37	-0.506	5.65	11	9.62	8.52	11	4.47	6.13	0.0641	-0.366	3	2.82	0.105	4.13	0.606	2.44
CCTTACGGGTCATGAGGTTATAGCACGACGAGCG	7.04	4.93	0.379	3.84	0.286	5.85	5.69	5.69	2.37	4.58	3.29	4.22	1.38	0.99	3.37	4.44	0.345	5.82	1.27	4.11
ATCTCTAGGTAAAAGTTCAGAGAATCCCGAGGAT	1.14	1.55	1.43	1.03	0.872	4.35	8.44	7.88	7.79	9.43	2.03	3.83	1.22	1.3	1.38	1.99	1.55	1.76	1.49	2.5
AGAATGAGTTTATTAAGATCAGGGAATTGCGGTC	-0.0233	-0.176	0.0886	-0.353	0.198	-0.254	0.0616	-0.094	-0.0755	-0.195	-0.196	-0.106	0.457	0.0162	0.334	1.31	2.04	0.154	0.655	0.143
GCTCGGAGGTCAAGGTCAGAGCTTTGTCCGTAGA	7.3	5.97	1.81	4.82	1.33	5.76	6.41	6.35	2.69	5.23	3.94	4.68	-0.342	-0.512	4.12	5.61	1.32	6.17	2.29	5.37
CCTACTGGGCCAAAAAGGTCATTGAAGCCGATAA	3.74	4.35	2.77	4.22	0.158	4.79	3.38	4.24	1.31	3.47	3.62	3.97	-0.352	-0.851	3.29	4.73	3.09	5.39	1.5	4.06
GCTATCAGGCCATTTGGGTCACTCAATGACGGGC	0.309	0.382	-0.0509	0.286	0.109	1.73	0.893	0.805	-0.227	0.276	2.06	2.59	-0.109	-0.362	0.448	1.01	0.354	1.2	-0.0153	1.87
GCATATAGGTAATACAAGGTGAAAATCCGATTGT	0.325	1.44	0.125	0.602	-0.207	1.5	1.55	1.09	0.599	0.773	3.55	3.21	0.778	0.777	0.494	0.273	0.142	1.85	0.843	0.306
TCTTGTAGATCAACAGAGGTTAAGAAAGTGCGCT	0.849	3.72	0.564	2.19	-0.36	2.09	0.162	1.64	2.33	1.98	1.7	0.862	0.181	0.408	0.896	3.06	0.45	1.95	0.0806	1.18
CCAGACAGTTGAGAAGGTAACTCAGCCTCGATTA	0.18	0.172	0.398	0.125	0.336	0.142	0.175	-0.218	0.0704	0.0662	0.0699	-0.312	0.611	-0.051	1.22	0.00076	0.294	0.392	1.27	0.189
CCTACTGGGCCATTCAGAGGCCATTGATCATATG	-0.101	-0.261	-0.0422	-0.326	-0.546	0.543	0.541	0.6	-0.265	0.287	4.1	3.43	-0.542	-0.403	0.212	-0.174	-0.0574	-0.153	-0.498	0.712
CGTCAAAGTTCAACTAAGGTAATGTAAAGCACGC	7.02	6.36	3.99	4.15	2.17	5.15	5	5.65	2.56	4.42	0.526	2.28	0.986	1.3	3.39	5.58	3.59	4.17	1.99	5.18
CAAACTAGGTCACAGAGGTCCAAGTCCGTGCGTA	4.06	3.27	0.422	2.32	0.233	5.18	8.72	7.58	5.04	7.32	8.78	9.18	3.75	2.44	2.41	3.43	0.225	3.05	0.32	4.22
AATACAGGGCCACTAGGCCAGAGTAGGTACGAAT	-0.165	-0.349	-0.323	-0.572	-0.877	0.171	1.13	0.532	0.0485	0.00605	1.33	2.42	0.705	0.0878	0.246	-0.239	-0.266	-0.268	0.415	0.772
AGAAAGAGGTTATTAAGATCAGGGAATTGCGGTC	2.15	2.15	0.442	1.75	0.379	2.71	1.18	1.43	0.665	1.29	1.7	1.4	0.63	0.0238	1.2	1.38	0.96	1.93	1.28	1.97
TGAATGAGGTTATAAGATCAGTGAACGTTGCAAA	1.18	1.34	-0.254	1.17	-0.0173	2.66	1.29	1.72	0.94	1.35	1.21	1.6	1.17	0.745	0.394	0.814	0.0458	1.62	0.171	1.25
CCAGACAGGTGAAAGGAAACTCAGTCTGGTACGC	-0.00156	-0.109	-0.46	-0.0929	-0.489	0.52	0.81	1	-0.0154	0.657	1.07	0.474	-0.232	-0.58	0.283	-0.274	-0.261	0.0734	-0.148	0.522
AGAGCGAGGGCACGCTGAGTTGATAGCAGAGTAG	0.547	0.397	-0.567	-0.142	-1.31	1.17	0.555	-0.0392	-0.58	-0.152	0.897	1.26	-0.714	-1.28	0.251	1.05	-0.217	0.737	-0.451	2.47
